# Assay results as given in paper PMC7862700, “An all-to-all approach to the identification of sequence-specific readers for epigenetic DNA modifications on cytosine”.
# Legend:
# Assay in all cases: DAPPL (digital affinity profiling via proximity ligation, sequencing); 10 mM Tris-HCl pH 7.5, 50 mM NaCl, 1 mM DTT, 4% glycerol, room temperature, 30 min; GST-TFs on glutathione beads, 16-mer random dsDNA library, 0.1% formaldehyde crosslink after washing; high values mean tight binding
# FEV = molecular target: T1, FEV (Homo sapiens, UniProt Q99581 1-238); settings: protein: recombinant; tags: N-terminal GST; dsDNA, one strand shown
# T1 sequence: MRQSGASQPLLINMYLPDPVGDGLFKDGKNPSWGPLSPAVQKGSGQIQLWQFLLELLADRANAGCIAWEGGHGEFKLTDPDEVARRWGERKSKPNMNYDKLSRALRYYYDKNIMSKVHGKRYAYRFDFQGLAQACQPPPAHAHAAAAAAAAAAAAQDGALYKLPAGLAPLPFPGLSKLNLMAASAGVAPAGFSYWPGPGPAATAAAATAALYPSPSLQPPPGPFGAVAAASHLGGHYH
# Method in brief: (§1)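 Beads coated with glutathione captured GST-fused human transcription factors that had been expressed in yeast, and the factors were then given DNA barcodes and pooled with a tag-only sample. The pools were incubated with 200 nmole of a random double-stranded 16-mer DNA library in Tris/NaCl/DTT/glycerol buffer for 30 min at room temperature, washed, crosslinked with 0.1% formaldehyde and proximity-ligated with BsaI/T4 ligase at 37 °C for 1 h. PCR amplification and Illumina NextSeq500 sequencing came last. Binding signal is each hexamer's read frequency for a factor divided by its frequency for the tag-only sample.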
# ETV5 = ETV5 (Homo sapiens, UniProt P41161 1-510); settings: protein: recombinant; tags: N-terminal GST; dsDNA, one strand shown
# Method in brief: as §1
# HSF1 = HSF1 (Homo sapiens, UniProt Q00613 1-529); settings: protein: recombinant; tags: N-terminal GST; chain copies: 3; dsDNA, one strand shown
# Method in brief: as §1
# SPIC = molecular target: T2, SPIC (Homo sapiens, UniProt Q8N5J4 1-248); settings: protein: recombinant; tags: N-terminal GST; dsDNA, one strand shown
# T2 sequence: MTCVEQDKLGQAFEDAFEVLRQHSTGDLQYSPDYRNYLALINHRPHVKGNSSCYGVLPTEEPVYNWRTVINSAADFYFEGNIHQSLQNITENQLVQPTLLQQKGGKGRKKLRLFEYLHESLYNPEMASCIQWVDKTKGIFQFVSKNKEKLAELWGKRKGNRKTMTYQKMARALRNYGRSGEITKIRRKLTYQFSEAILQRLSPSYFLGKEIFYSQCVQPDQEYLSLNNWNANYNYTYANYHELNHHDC
# Method in brief: as §1
# ELF4 = ELF4 (Homo sapiens, UniProt Q99607 1-663); settings: protein: recombinant; tags: N-terminal GST; dsDNA, one strand shown
# Method in brief: as §1
# ELK4 = molecular target: T3, ELK4 (Homo sapiens, UniProt P28324-2 1-405); settings: protein: recombinant; tags: N-terminal GST; dsDNA, one strand shown
# T3 sequence: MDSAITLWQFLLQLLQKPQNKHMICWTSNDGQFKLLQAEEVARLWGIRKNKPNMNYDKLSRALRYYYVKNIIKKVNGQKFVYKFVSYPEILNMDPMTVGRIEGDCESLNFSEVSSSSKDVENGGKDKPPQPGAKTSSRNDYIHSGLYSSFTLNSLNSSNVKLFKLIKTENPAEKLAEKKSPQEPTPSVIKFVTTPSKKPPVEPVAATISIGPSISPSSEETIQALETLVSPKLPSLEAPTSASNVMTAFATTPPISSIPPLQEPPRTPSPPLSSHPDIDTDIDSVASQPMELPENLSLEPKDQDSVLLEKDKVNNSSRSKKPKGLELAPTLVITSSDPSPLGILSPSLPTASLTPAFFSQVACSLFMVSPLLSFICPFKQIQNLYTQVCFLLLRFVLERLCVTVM
# Method in brief: as §1
# ETV2 = molecular target: T4, ETV2 (Homo sapiens, UniProt O00321 1-342); settings: protein: recombinant; tags: N-terminal GST; dsDNA, one strand shown
# T4 sequence: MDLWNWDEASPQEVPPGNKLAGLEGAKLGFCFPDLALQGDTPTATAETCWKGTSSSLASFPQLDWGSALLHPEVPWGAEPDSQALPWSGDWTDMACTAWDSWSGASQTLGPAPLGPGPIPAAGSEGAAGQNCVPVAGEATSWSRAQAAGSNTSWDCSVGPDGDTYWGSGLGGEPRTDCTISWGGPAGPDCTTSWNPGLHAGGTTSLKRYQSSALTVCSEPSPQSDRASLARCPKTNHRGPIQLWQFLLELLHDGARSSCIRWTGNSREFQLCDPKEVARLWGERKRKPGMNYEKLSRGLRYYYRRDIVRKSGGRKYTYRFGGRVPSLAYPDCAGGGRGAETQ
# Method in brief: as §1
# ELF3 = molecular target: T5, ELF3 (Homo sapiens, UniProt P78545 1-371); settings: protein: recombinant; tags: N-terminal GST; dsDNA, one strand shown
# T5 sequence: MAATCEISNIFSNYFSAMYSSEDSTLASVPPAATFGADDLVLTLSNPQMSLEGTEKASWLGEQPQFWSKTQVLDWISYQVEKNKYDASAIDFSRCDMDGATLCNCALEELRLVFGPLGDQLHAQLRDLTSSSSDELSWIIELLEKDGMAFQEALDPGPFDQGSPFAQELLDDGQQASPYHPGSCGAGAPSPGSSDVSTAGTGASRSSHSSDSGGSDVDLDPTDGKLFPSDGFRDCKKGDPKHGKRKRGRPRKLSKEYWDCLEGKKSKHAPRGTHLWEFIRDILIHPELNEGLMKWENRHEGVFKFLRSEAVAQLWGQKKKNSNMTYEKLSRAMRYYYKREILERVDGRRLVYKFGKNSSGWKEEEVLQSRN
# Method in brief: as §1
# CRX = CRX (Homo sapiens, UniProt O43186 1-299); settings: protein: recombinant; tags: N-terminal GST; dsDNA, one strand shown
# Method in brief: as §1
# ETV1 = ETV1 (Homo sapiens, UniProt P50549 1-477); settings: protein: recombinant; tags: N-terminal GST; dsDNA, one strand shown
# Method in brief: as §1
# ERF = molecular target: T6, ERF (Homo sapiens, UniProt P50548 1-548); settings: protein: recombinant; tags: N-terminal GST; dsDNA, one strand shown
# T6 sequence: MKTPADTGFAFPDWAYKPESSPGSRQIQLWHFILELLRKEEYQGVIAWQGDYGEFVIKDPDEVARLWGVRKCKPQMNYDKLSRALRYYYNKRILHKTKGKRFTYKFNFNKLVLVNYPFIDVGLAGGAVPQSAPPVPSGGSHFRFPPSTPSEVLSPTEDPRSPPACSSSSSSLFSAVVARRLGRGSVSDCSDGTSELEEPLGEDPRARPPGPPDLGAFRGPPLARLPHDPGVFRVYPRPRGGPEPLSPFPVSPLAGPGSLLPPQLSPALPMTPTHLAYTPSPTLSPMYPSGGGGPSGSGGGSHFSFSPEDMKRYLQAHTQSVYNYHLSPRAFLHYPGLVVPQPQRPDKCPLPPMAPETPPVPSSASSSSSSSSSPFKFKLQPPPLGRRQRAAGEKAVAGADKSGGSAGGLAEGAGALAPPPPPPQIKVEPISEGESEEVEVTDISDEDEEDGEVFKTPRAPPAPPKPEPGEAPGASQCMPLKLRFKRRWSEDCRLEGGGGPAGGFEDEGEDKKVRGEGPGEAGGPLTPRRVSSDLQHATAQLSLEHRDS
# Method in brief: as §1
# ETV3L = molecular target: T7, ETV3L (Homo sapiens, UniProt Q6ZN32 1-361); settings: protein: recombinant; tags: N-terminal GST; dsDNA, one strand shown
# T7 sequence: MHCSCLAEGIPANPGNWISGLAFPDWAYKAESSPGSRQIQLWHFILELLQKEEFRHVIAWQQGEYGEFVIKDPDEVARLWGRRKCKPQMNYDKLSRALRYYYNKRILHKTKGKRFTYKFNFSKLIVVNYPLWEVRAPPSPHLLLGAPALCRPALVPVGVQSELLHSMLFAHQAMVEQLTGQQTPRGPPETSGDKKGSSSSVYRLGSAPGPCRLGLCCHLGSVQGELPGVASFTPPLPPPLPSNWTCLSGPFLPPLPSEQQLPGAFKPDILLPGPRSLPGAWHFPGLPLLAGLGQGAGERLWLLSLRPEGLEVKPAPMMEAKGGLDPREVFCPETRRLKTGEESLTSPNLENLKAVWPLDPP
# Method in brief: as §1
# ETS2 = molecular target: T8, ETS2 (Homo sapiens, UniProt P15036 1-469); settings: protein: recombinant; tags: N-terminal GST; dsDNA, one strand shown
# T8 sequence: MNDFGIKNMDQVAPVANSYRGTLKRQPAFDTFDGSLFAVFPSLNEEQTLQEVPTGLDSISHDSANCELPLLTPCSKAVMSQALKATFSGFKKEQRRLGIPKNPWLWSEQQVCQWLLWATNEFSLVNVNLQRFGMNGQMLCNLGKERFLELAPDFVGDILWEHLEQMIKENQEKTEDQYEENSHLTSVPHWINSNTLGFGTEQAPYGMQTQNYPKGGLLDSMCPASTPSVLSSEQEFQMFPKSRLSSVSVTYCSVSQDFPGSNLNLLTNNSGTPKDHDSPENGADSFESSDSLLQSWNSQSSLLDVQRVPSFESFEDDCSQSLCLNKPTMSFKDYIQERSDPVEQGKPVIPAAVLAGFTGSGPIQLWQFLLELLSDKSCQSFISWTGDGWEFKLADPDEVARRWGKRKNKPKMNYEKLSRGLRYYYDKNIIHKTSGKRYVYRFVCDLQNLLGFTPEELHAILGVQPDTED
# Method in brief: as §1
# SPDEF = molecular target: T9, SPDEF (Homo sapiens, UniProt O95238 1-335); settings: protein: recombinant; tags: N-terminal GST; dsDNA, one strand shown
# T9 sequence: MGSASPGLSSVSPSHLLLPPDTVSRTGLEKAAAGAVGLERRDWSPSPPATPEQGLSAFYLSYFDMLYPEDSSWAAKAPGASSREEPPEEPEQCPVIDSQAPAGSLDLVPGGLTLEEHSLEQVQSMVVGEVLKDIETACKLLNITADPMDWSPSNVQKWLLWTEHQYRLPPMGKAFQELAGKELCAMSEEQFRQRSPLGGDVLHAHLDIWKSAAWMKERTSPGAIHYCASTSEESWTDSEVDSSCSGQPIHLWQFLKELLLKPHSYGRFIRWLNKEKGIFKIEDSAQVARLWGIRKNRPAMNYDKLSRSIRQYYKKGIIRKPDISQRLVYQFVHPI
# Method in brief: as §1
# ETV7 = molecular target: T10, ETV7 (Homo sapiens, UniProt Q9Y603 1-341); settings: protein: recombinant; tags: N-terminal GST; dsDNA, one strand shown
# T10 sequence: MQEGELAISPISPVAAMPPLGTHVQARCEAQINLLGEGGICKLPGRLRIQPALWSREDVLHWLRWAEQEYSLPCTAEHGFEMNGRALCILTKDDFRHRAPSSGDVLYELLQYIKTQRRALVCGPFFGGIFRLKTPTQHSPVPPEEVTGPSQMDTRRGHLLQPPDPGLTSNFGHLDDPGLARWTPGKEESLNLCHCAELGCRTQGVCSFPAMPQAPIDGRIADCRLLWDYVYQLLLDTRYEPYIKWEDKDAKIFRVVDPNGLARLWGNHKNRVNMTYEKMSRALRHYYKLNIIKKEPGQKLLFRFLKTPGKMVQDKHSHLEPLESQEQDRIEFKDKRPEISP
# Method in brief: as §1
# ELF5 = molecular target: T11, ELF5 (Homo sapiens, UniProt Q9UKW6-2 1-255); settings: protein: recombinant; tags: N-terminal GST; dsDNA, one strand shown
# T11 sequence: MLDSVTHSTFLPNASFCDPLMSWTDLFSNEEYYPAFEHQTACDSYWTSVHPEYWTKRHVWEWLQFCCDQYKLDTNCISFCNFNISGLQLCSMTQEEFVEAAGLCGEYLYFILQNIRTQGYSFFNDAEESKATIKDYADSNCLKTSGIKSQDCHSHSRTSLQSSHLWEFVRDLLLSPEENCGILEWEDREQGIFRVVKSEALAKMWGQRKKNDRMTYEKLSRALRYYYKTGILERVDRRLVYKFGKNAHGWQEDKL
# Method in brief: as §1
# ETV3 = molecular target: T12, ETV3 (Homo sapiens, UniProt P41162-2 1-143); settings: protein: recombinant; tags: N-terminal GST; dsDNA, one strand shown
# T12 sequence: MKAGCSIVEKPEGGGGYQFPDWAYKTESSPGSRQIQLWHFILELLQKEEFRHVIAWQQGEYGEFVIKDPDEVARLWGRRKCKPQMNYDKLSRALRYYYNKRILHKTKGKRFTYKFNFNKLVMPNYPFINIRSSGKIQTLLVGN
# Method in brief: as §1
# ETV6 = ETV6 (Homo sapiens, UniProt P41212 1-452); settings: protein: recombinant; tags: N-terminal GST; dsDNA, one strand shown
# Method in brief: as §1
# Sequence of HSF1 (Q00613 whole entry): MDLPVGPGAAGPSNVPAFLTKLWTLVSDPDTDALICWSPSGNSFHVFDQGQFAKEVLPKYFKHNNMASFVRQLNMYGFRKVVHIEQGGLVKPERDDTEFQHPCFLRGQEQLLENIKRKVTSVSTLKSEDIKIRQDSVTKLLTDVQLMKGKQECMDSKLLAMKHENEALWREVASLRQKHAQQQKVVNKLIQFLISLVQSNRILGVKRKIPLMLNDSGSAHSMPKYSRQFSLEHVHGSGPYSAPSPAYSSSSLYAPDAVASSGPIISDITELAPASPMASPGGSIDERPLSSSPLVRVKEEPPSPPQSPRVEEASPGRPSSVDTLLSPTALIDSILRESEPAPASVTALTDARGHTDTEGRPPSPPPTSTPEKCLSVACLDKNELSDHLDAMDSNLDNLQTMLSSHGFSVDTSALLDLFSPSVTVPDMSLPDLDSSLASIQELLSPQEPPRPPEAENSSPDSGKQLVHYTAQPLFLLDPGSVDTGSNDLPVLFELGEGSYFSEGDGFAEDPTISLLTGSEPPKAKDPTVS
# Sequence of ELF4 (Q99607 whole entry): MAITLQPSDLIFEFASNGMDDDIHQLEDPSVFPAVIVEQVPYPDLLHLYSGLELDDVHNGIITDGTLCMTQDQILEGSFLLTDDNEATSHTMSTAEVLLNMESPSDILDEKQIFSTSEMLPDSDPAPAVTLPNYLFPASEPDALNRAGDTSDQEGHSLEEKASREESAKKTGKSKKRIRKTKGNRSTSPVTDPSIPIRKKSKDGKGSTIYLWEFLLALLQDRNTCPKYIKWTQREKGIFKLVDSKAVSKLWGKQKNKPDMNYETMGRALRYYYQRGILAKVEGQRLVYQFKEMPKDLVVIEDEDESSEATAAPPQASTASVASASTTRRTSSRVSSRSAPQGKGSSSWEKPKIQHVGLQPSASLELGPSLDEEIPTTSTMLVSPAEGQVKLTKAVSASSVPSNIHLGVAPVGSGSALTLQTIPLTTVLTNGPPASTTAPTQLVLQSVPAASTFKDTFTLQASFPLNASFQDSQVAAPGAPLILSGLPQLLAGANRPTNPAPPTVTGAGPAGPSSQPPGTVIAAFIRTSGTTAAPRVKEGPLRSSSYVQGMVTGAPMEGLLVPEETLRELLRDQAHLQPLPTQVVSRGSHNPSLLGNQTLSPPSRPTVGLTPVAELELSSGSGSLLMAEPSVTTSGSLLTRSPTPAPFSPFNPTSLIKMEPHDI
# Sequence of ETV1 (P50549 whole entry): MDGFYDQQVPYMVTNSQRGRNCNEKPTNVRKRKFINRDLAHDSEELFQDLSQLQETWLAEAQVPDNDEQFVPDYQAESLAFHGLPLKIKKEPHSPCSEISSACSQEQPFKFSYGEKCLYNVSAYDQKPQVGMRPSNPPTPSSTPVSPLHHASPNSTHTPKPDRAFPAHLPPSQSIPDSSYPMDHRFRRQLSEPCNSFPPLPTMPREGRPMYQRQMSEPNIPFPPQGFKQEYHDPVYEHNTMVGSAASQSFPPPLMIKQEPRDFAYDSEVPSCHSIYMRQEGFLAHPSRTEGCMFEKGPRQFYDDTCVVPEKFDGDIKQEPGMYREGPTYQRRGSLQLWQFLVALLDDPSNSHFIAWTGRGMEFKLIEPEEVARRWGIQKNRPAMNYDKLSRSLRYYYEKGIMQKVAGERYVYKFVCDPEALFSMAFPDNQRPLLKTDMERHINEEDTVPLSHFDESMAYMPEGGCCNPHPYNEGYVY
# Sequence of ETV6 (P41212 whole entry): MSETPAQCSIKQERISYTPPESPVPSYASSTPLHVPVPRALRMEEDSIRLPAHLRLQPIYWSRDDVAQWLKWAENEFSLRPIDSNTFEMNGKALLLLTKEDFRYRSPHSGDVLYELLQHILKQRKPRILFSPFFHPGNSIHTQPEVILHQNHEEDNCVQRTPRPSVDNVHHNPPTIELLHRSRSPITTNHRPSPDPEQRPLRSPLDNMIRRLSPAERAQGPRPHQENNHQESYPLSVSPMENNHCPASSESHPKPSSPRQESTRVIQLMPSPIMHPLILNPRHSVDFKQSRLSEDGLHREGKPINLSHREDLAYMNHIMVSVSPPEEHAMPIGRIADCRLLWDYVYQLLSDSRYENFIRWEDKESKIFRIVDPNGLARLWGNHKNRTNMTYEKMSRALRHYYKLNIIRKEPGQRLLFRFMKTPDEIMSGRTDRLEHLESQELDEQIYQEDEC
# Sequence of CRX (O43186 whole entry): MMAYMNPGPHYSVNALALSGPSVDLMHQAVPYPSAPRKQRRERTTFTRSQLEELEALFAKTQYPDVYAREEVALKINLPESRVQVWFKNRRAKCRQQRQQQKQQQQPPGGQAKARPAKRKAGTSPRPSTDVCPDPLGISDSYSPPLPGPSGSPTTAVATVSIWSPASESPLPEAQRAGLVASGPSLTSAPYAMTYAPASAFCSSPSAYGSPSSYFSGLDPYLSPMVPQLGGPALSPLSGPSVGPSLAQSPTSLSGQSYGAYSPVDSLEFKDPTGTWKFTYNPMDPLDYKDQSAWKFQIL
# Sequence of ETV5 (P41161 whole entry): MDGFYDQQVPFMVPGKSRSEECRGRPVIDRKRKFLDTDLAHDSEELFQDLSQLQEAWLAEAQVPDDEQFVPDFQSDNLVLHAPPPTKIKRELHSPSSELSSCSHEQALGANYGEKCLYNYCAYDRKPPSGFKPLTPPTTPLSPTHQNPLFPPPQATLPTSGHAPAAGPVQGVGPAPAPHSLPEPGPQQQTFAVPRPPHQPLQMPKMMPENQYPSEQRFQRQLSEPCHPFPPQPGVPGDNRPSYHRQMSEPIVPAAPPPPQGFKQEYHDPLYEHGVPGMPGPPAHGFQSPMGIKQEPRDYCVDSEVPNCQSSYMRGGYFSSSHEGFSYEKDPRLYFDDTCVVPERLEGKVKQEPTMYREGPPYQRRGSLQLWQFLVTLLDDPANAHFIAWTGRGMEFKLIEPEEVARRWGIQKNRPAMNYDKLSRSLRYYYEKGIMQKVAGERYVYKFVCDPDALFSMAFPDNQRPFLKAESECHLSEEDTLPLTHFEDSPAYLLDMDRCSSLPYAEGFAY
sequence,measurement,setting,value
CTTCGC,binding signal,FEV,"1.41 fold enrichment (6-mer frequency, TF over GST control)"
same,binding signal,ETV5,"1.31 fold enrichment (6-mer frequency, TF over GST control)"
same,binding signal,HSF1,"1.63 fold enrichment (6-mer frequency, TF over GST control)"
same,binding signal,SPIC,"1.18 fold enrichment (6-mer frequency, TF over GST control)"
same,binding signal,ELF4,"1.45 fold enrichment (6-mer frequency, TF over GST control)"
same,binding signal,ELK4,"1.32 fold enrichment (6-mer frequency, TF over GST control)"
same,binding signal,ETV2,"1.62 fold enrichment (6-mer frequency, TF over GST control)"
same,binding signal,ELF3,"1.37 fold enrichment (6-mer frequency, TF over GST control)"
same,binding signal,CRX,"1.24 fold enrichment (6-mer frequency, TF over GST control)"
same,binding signal,ETV1,"1.52 fold enrichment (6-mer frequency, TF over GST control)"
same,binding signal,ERF,"1.61 fold enrichment (6-mer frequency, TF over GST control)"
same,binding signal,ETV3L,"1.45 fold enrichment (6-mer frequency, TF over GST control)"
same,binding signal,ETS2,"1.42 fold enrichment (6-mer frequency, TF over GST control)"
same,binding signal,SPDEF,"1.54 fold enrichment (6-mer frequency, TF over GST control)"
same,binding signal,ETV7,"1.38 fold enrichment (6-mer frequency, TF over GST control)"
same,binding signal,ELF5,"1.34 fold enrichment (6-mer frequency, TF over GST control)"
same,binding signal,ETV3,"1.43 fold enrichment (6-mer frequency, TF over GST control)"
same,binding signal,ETV6,"1.34 fold enrichment (6-mer frequency, TF over GST control)"
